Measurements taken from the antibiotic and cytotoxicity screens of Wong et al. (2023).
Screen size: about 39,000 compounds; about 3,300 (8.5%) were called active. For the sample, actives were picked, then their nearest neighbours and some compounds at random.

What follows are molecules tested on HepG2 (assay: cytotoxicity call (relative viability < 0.9)). Details: 10 µM.
With Cc1noc(C)c1S(=O)(=O)Nc1ccc2c(c1)C(=O)N([C@H](C)CO)C[C@@H](C)[C@H](CN(C)CC1CCCCC1)OCCCC[C@@H](C)O2 the cytotoxicity call was “inactive”.
In the case of C[C@@H]1CN([C@@H](C)CO)C(=O)c2cccc(NC(=O)Nc3ccc(C(F)(F)F)cc3)c2O[C@H]1CN(C)Cc1ccc(C(=O)Nc2ccccc2N)cc1, the cytotoxicity call is reported as “active”.
Oc1ccc2ccccc2c1 [beta-NAPHTHOL ] was tested, and the cytotoxicity call was “active”.
With C[C@@H]1CCCCO[C@@H](CN(C)C(=O)Nc2ccc(C(F)(F)F)cc2)[C@H](C)CN([C@H](C)CO)C(=O)c2cc(NC(=O)NC3CCCCC3)ccc2O1 the cytotoxicity call was “active”.
O=C(CN1C(=O)COCC1=O)N1CCOCC1 was tested, and the cytotoxicity call was “inactive”.
With C[C@H]1CN([C@@H](C)CO)C(=O)c2cc(NC(=O)Nc3cccc4ccccc34)ccc2O[C@H]1CN(C)CC1CCCCC1 the cytotoxicity call was “active”.
For Cc1ccc(S(=O)(=O)Nc2ccc3c(c2)CC(=O)N([C@@H](C)CO)C[C@H](C)[C@@H](CN(C)S(=O)(=O)c2cccs2)O3)cc1, the cytotoxicity call was “inactive”.
For C[C@H]1CN([C@@H](C)CO)C(=O)c2cccc(NC(=O)c3nc4ccccc4s3)c2O[C@@H]1CN(C)Cc1ccc(Oc2ccccc2)cc1, the cytotoxicity call was “inactive”.
In the case of COc1ccc(S(=O)(=O)Nc2cccc3c2O[C@H](CN(C)S(=O)(=O)c2cccs2)[C@@H](C)CN([C@H](C)CO)C3=O)cc1, the cytotoxicity call is reported as “inactive”.
Cc1ccc(S(=O)(=O)NCC[C@@H]2CC[C@@H](NS(=O)(=O)c3ccccc3Cl)[C@@H](CO)O2)cc1 was tested, and the cytotoxicity call was “inactive”.
With C[C@@H]1CCCCO[C@H](CN(C)S(=O)(=O)c2ccc(F)cc2)[C@H](C)CN([C@H](C)CO)C(=O)c2cc(NS(=O)(=O)c3ccc(Cl)cc3)ccc2O1 the cytotoxicity call was “inactive”.
COc1ccc(C(=O)O)c(O)c1OC was tested, and the cytotoxicity call was “inactive”.
For CC(=O)N1CCc2n[nH]c(C(=O)N3CCOCC3)c2C1, the cytotoxicity call was “inactive”.
COc1ccc(NC(=O)Nc2ccc3c(c2)C(=O)N([C@H](C)CO)C[C@H](C)[C@H](CN(C)C(=O)CCC(F)(F)F)OCCCC[C@H](C)O3)cc1 was tested, and the cytotoxicity call was “inactive”.
In the case of Cc1noc(C)c1S(=O)(=O)N(C)C[C@H]1Oc2ccc(NC(=O)Cn3cnnn3)cc2C(=O)N([C@H](C)CO)C[C@H]1C, the cytotoxicity call is reported as “inactive”.
In the case of COC(=O)c1ccc(C(=O)OC)nc1, the cytotoxicity call is reported as “active”.
With C[C@H](CO)N1C[C@H](C)[C@@H](CN(C)C(=O)Nc2ccccc2)Oc2ccc(NC(=O)CCCCCC(=O)Nc3ccccc3N)cc2CC1=O the cytotoxicity call was “inactive”.
N[C@H]1CCCN(Cc2cccc(O)c2)C1 was tested, and the cytotoxicity call was “inactive”.
With C[C@@H]1CCCCO[C@@H](CN(C)C(=O)Nc2ccc(F)cc2)[C@H](C)CN([C@H](C)CO)C(=O)c2cc(NC(=O)Nc3ccc(F)cc3)ccc2O1 the cytotoxicity call was “inactive”.
In the case of Cn1cnc(CCNC(=O)C[C@H]2CC[C@@H]3[C@H](COC[C@@H](O)CN3C(=O)Nc3ccc(Cl)cc3)O2)c1, the cytotoxicity call is reported as “inactive”.
For C[C@@H]1CN([C@@H](C)CO)C(=O)c2cc(NC(=O)Nc3ccccc3)ccc2O[C@@H]1CN(C)S(C)(=O)=O, the cytotoxicity call was “inactive”.
In the case of CNCCC(Oc1cccc2ccccc12)c1cccs1.Cl (stereo not drawn), the cytotoxicity call is reported as “active”.
C[C@@H]1CCCCO[C@@H](CN(C)CC2CCCCC2)[C@H](C)CN([C@H](C)CO)C(=O)c2cc(NC(=O)C3CCCCC3)ccc2O1 was tested, and the cytotoxicity call was “inactive”.
CC(=O)O[C@H]1CC[C@]2(C)[C@H]3CC[C@]4(C)C(=CC(=O)O[C@H]4c4ccoc4)[C@]3(C)[C@H](OC(C)=O)C[C@H]2C1(C)C was tested, and the cytotoxicity call was “inactive”.
Cc1noc(C)c1S(=O)(=O)Nc1ccc2c(c1)C(=O)N([C@@H](C)CO)C[C@@H](C)[C@H](CN(C)C(=O)Nc1ccccc1)OCCCC[C@@H](C)O2 was tested, and the cytotoxicity call was “inactive”.
For C[C@@H]1CN([C@@H](C)CO)C(=O)c2cc(NS(=O)(=O)c3ccc(Cl)cc3)ccc2O[C@@H](C)CCCCO[C@@H]1CN(C)S(=O)(=O)c1cccs1, the cytotoxicity call was “inactive”.
For Cc1ccc(S(=O)(=O)N(C)C[C@H]2OCCCC[C@H](C)Oc3ccc(NC(=O)NC4CCCCC4)cc3C(=O)N([C@H](C)CO)C[C@H]2C)cc1, the cytotoxicity call was “inactive”.
In the case of Cc1noc(C)c1NC(=O)N(C)C[C@H]1Oc2c(NC(=O)c3ccc(-c4nccs4)cc3)cccc2C(=O)N([C@@H](C)CO)C[C@H]1C, the cytotoxicity call is reported as “inactive”.
In the case of COc1cccc(C#Cc2ccc3c(c2)O[C@@H](CN(C)C(=O)CN2CCOCC2)[C@H](C)CN([C@@H](C)CO)S3(=O)=O)c1, the cytotoxicity call is reported as “inactive”.
C[C@H](CO)N1C[C@H](C)[C@@H](CN(C)Cc2ccc(C(=O)Nc3ccccc3N)cc2)Oc2ccc(NC(=O)Nc3cccc4ccccc34)cc2C1=O was tested, and the cytotoxicity call was “inactive”.
In the case of C[C@@H]1CCCCO[C@H](CN(C)C(=O)Nc2cccc3ccccc23)[C@@H](C)CN([C@@H](C)CO)C(=O)c2cc(NC(=O)CCCN(C)C)ccc2O1, the cytotoxicity call is reported as “inactive”.
With COc1ccc(cc1)CN1C[C@]2(CN(C2)C(=O)Cc2ccncc2)c2c([nH]c3cc(ccc23)OC)[C@@H]1CO the cytotoxicity call was “inactive”.
For C[C@H](O)C#Cc1ccc2c(c1)O[C@@H](CN(C)C(=O)C1CCCCC1)[C@@H](C)CN([C@@H](C)CO)S2(=O)=O, the cytotoxicity call was “inactive”.
With C=CCNC(=O)[C@@H]1[C@H]2C(=O)O[C@H](c3ccccc3)[C@H](c3ccccc3)N2[C@H](c2ccccc2OCCO)[C@@]12C(=O)Nc1ccc(C#Cc3ccc(OC)cc3)cc12 the cytotoxicity call was “inactive”.
With Cc1noc(C)c1NC(=O)N(C)C[C@@H]1OCCCC[C@@H](C)Oc2ccc(NC(=O)Nc3ccc(F)cc3)cc2C(=O)N([C@H](C)CO)C[C@@H]1C the cytotoxicity call was “inactive”.
In the case of CCn1c(Cl)nc2c1c(=O)n(C)c(=O)n2C, the cytotoxicity call is reported as “inactive”.
For C[C@H](CO)N1C[C@H](C)[C@@H](CN(C)Cc2cncnc2)Oc2ncc(C#C[C@@H](C)O)cc2C1=O, the cytotoxicity call was “inactive”.
For C[C@H](CO)N1C[C@H](C)[C@@H](CN(C)Cc2ccc(C(F)(F)F)cc2)Oc2ccc(NC(=O)Cc3ccccc3)cc2CC1=O, the cytotoxicity call was “inactive”.
COc1cccc(OCc2ccc(Cn3nc(NC(=O)Nc4c(OC)cccc4OC)c4ccccc43)cc2)c1 was tested, and the cytotoxicity call was “inactive”.
With C[C@H](CO)N1C[C@H](C)[C@@H](CN(C)Cc2ccc(C(=O)O)cc2)OCc2ccccc2-c2c(n(C)c3ccccc23)C1=O the cytotoxicity call was “inactive”.
In the case of C[C@@H]1CN([C@@H](C)CO)C(=O)c2cc(NC(=O)Nc3ccc4c(c3)OCO4)ccc2O[C@H]1CN(C)Cc1ccc(Oc2ccccc2)cc1, the cytotoxicity call is reported as “inactive”.
In the case of C[C@@H]1CN([C@H](C)CO)C(=O)c2c(c3ccccc3n2C)-c2ccccc2CO[C@@H]1CN(C)S(=O)(=O)c1ccc(Cl)cc1, the cytotoxicity call is reported as “inactive”.
For C[C@H](CO)N1C[C@H](C)[C@@H](CN(C)Cc2ccc(-c3ccccc3)cc2)Oc2ccc(NC(=O)Nc3ccc(F)cc3)cc2C1=O, the cytotoxicity call was “inactive”.
CNC[C@@H]1OCCCC[C@@H](C)Oc2ccc(NC(=O)Nc3ccc(C(F)(F)F)cc3)cc2C(=O)N([C@H](C)CO)C[C@@H]1C was tested, and the cytotoxicity call was “inactive”.
For COc1ccc(CN(C)C[C@H]2OCCCC[C@@H](C)Oc3ccc(NC(=O)Nc4ccc5c(c4)OCO5)cc3C(=O)N([C@H](C)CO)C[C@H]2C)cc1, the cytotoxicity call was “active”.
CC(C)[Si](C#C[Si](C(C)C)(C(C)C)C(C)C)(O[C@H](C)c1cn(Cc2cccc(Cl)c2)nn1)C(C)C was tested, and the cytotoxicity call was “inactive”.
With C[C@@H]1CN([C@H](C)CO)C(=O)c2cc(NS(=O)(=O)c3ccc(F)cc3)ccc2O[C@@H]1CN(C)Cc1ccc(Cl)c(Cl)c1 the cytotoxicity call was “inactive”.
For CO[C@@H]1CN(C)C(=O)c2cc(NS(C)(=O)=O)ccc2OC[C@H](C)N(C(=O)C2CCCCC2)C[C@@H]1C, the cytotoxicity call was “active”.
In the case of CC(C)(C)[S@](=O)N1Cc2cc(C(=O)NCc3ccc4c(c3)OCO4)nc(-c3cccc(-c4cccnc4)c3)c2[C@@H]1CCO, the cytotoxicity call is reported as “inactive”.
With O=C(C[C@@H]1CC[C@H](NS(=O)(=O)c2ccccc2)[C@@H](CO)O1)NCc1ccncn1 the cytotoxicity call was “inactive”.
In the case of Cn1ncc2c(NN3C(=O)CCC3=O)ncnc21, the cytotoxicity call is reported as “inactive”.
With C[C@@H]1CN([C@@H](C)CO)C(=O)Cc2cc(NC(=O)CCN3CCOCC3)ccc2O[C@@H]1CN(C)S(=O)(=O)c1cccs1 the cytotoxicity call was “inactive”.
With CC(C)NC(=O)Nc1ccc2c(c1)CC(=O)N([C@H](C)CO)C[C@@H](C)[C@@H](CN(C)Cc1ccc3c(c1)OCO3)O2 the cytotoxicity call was “inactive”.
For O=c1nc2[nH][nH]cc-2c(=O)[nH]1, the cytotoxicity call was “inactive”.
CS(=O)(=O)NCc1nnnn1-c1ccc(F)c(F)c1 was tested, and the cytotoxicity call was “inactive”.
In the case of Oc1ccc2ccccc2c1, the cytotoxicity call is reported as “inactive”.
C[C@@H]1CN([C@H](C)CO)S(=O)(=O)c2ccc(/C=C/c3ccccc3)cc2O[C@@H]1CN(C)C(=O)CN1CCOCC1 was tested, and the cytotoxicity call was “inactive”.
CC(C)CC#Cc1ccc2c(c1)O[C@H](CN(C)C(=O)C1CCOCC1)[C@H](C)CN([C@H](C)CO)S2(=O)=O was tested, and the cytotoxicity call was “inactive”.
In the case of Cc1noc(C)c1NC(=O)Nc1ccc2c(c1)C(=O)N([C@@H](C)CO)C[C@@H](C)[C@H](CN(C)S(=O)(=O)c1cccs1)OCCCC[C@H](C)O2, the cytotoxicity call is reported as “inactive”.
CN(C)CCCN1c2ccccc2Sc2ccccc21.Cl was tested, and the cytotoxicity call was “active”.
COCC(=O)N1C[C@H](C)[C@@H](OC)CN(C)C(=O)c2cc(NC(=O)c3ccc(OC)cc3)ccc2OC[C@H]1C was tested, and the cytotoxicity call was “inactive”.
In the case of CC12CC3CC(C)(C1)CC(N)(C3)C2.Cl, the cytotoxicity call is reported as “active”.
In the case of C[C@H](CO)N1C[C@H](C)[C@H](CN(C)S(C)(=O)=O)Oc2cc(-c3ccccc3F)ccc2S1(=O)=O, the cytotoxicity call is reported as “inactive”.
O=C(CCCCCCC(=O)Nc1ccc([C@H]2O[C@H](CSc3nc(-c4ccccc4)c(-c4ccccc4)o3)C[C@H](c3ccc(NC(=O)CCCCCCC(=O)NO)cc3)O2)cc1)NO was tested, and the cytotoxicity call was “inactive”.
With C[C@@H]1CN([C@@H](C)CO)C(=O)Cc2cc(NC(=O)CCC(F)(F)F)ccc2O[C@H]1CN(C)Cc1ccc(C(F)(F)F)cc1 the cytotoxicity call was “inactive”.
With CC1(C)OC2CC3C4CC(F)C5=CC(=O)C=CC5(C)C4(F)C(O)CC3(C)C2(C(=O)CO)O1 (stereo not drawn) the cytotoxicity call was “inactive”.
For COc1ccc(CN(C)C[C@H]2OCCCC[C@H](C)Oc3ccc(NC(=O)NC(C)C)cc3C(=O)N([C@@H](C)CO)C[C@@H]2C)cc1, the cytotoxicity call was “inactive”.
